A selection: hits, their analogues and other compounds. The true share with any hit is near 3.5%.
PPC-1+TRAIL kill – kills PPC-1 cancer cells in the presence of TRAIL; cell killing (% activity), % at 4 µM or 5 µM; 220,000 tested, 0.41% active; PPC-1 cells + TRAIL, ATPLite viability luminescence; AID 1443;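 active = cell killing above 50% in the first pass at 4 µM, then a duplicate retest at 5 µM averaging 50% or more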
TROY NFkB inh – TROY signaling inhibition; Q293 LMP1-TROYcd NF-kB luciferase reporter, 4 h; inhibition, % at 10 µM; 360,000 tested, 0.98% active; AID 1347056;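 active = compounds whose plate-normalised and pattern-corrected inhibition of the luciferase reporter signal at the single screening dose is 50% or more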
HSP90 refold inh – HSP90 refolding inhibition in rabbit reticulocyte lysate; inhibition, % at 5.6 µM; luciferase refolding luminescence, 3 h; 290,000 tested, 0.91% active;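 active = inhibition above the screen-wide mean plus 3 SD, computed separately per campaign, cut at about 16% in these data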;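 note: inhibitors lower the luminescence because luciferase stays unfolded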
TWEAK-Fn14 inh – inhibitors of TWEAK-Fn14 interaction signaling. TWEAK-stimulated Fn14 reporter cells, luciferase luminescence, 8 h. 360,000 tested, 2% active. inhibition, % at 10 µM; in the data active = inhibition above about 50%
TRAIL sens C8 – caspase-8 TRAIL sensitization; NB7+C8 cells + TRAIL, ATPlite viability luminescence; 360,000 tested, 1% active; inhibition (viability loss, TRAIL sensitization), % at 10 µM;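 active = compounds causing at least 50% loss of cell viability in the single-dose screen, relative to plate controls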
Platelet DG rel – modulates dense granule release in human platelets; human platelet-rich plasma, SFLLRN dense granule ATP release, luminescence; inhibition, %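 (compounds screened at 7.5 µM in platelet-rich plasma)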; 300,000 tested, 0.22% active; AID 1663;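 active = mean replicate score, as percent of positive control, at or above 50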
Large screens that a line does not name were inactive.

Cc1cccc(-c2nc(CSc3nc4c(c(=O)[nH]3)CCC4)c(C)o2)c1	TROY NFkB inh 51.5
C[C@@H]1CN([C@@H](C)CO)C(=O)CCCn2nncc2CO[C@H]1CN(C)C(=O)OCc1ccccc1	none (no result: PPC-1+TRAIL kill, HSP90 refold inh, Platelet DG rel)
COC(=O)c1ccc(COc2ccccc2/C=C(\C#N)C(=O)Nc2ccc(C)cc2C)cc1	none
O=[N+]([O-])c1cc(Cl)ccc1Oc1ccc(-c2nnco2)cc1	TROY NFkB inh 62
CCOc1ccc(/C=C/C(=O)c2c(O)cc(C)oc2=O)cc1	TRAIL sens C8 66.3 (no result: PPC-1+TRAIL kill)
CCCCCCc1cc2cc(S(=O)(=O)c3ccc(F)cc3)c(=O)oc2cc1O	TROY NFkB inh 51
CCC(CC)COC(=O)C1=C(C)NC(=O)NC1c1cc(OC)ccc1OC (centres undefined)	TWEAK-Fn14 inh 104 (no result: PPC-1+TRAIL kill)
O=C(Nc1nc2ccccc2s1)C1CCN(S(=O)(=O)c2cc([N+](=O)[O-])ccc2Cl)CC1	TWEAK-Fn14 inh 84
Cc1csc(NC(=O)Cc2coc3cc(C)c(C(C)C)cc23)n1	TROY NFkB inh 55
CN(c1ccc(C(=O)N/N=C/c2cccc([N+](=O)[O-])c2)cc1)S(=O)(=O)c1ccccc1	none (no result: PPC-1+TRAIL kill)
O=C(N/N=C/c1cn(-c2ccccc2)nc1-c1cccnc1)c1ccc(F)cc1	none
COc1ccc(Nc2nc(-c3cccc([N+](=O)[O-])c3)nc3ccccc23)cc1	TWEAK-Fn14 inh 79.6
CC(C)(C)C(=O)C(C(c1ccccc1)N1CCOCC1)N1CCOCC1 (centres undefined)	none (no result: PPC-1+TRAIL kill, HSP90 refold inh, Platelet DG rel)
O=C(CSc1ccccc1)N1CCN(c2ccc(F)cc2)CC1	none (no result: PPC-1+TRAIL kill, HSP90 refold inh)
COc1ccc(C(=O)/C(=C/c2cccs2)c2nc3ccccc3o2)cc1	TROY NFkB inh 52, HSP90 refold inh 17, TWEAK-Fn14 inh 51
NC(C(=O)O)C1CC(Cl)=NO1 (centres undefined)	none (no result: TROY NFkB inh, TWEAK-Fn14 inh, TRAIL sens C8)
FC(F)Sc1ccc(NC(=S)N2CCN(c3ccccn3)CC2)cc1	TWEAK-Fn14 inh 56.0 (no result: PPC-1+TRAIL kill)
O=C(CCl)Nc1cccc(-c2cnc3ccccc3n2)c1	TWEAK-Fn14 inh 85, TRAIL sens C8 94
CCN(CC)S(=O)(=O)c1cccc(C(=O)/C=C2/N(C)c3ccccc3C2(C)C)c1	TWEAK-Fn14 inh 61
COc1cccc(-c2cc(CNC(=O)[C@H]3O[C@@H](n4ccc(=O)[nH]c4=O)[C@H](O)[C@@H]3O)no2)c1	none (no result: PPC-1+TRAIL kill, HSP90 refold inh, Platelet DG rel)
c1ccc2nc(-c3ccncc3)ccc2c1	none
Cc1ccc(S(=O)(=O)N2CCCCC2C(=O)N(C)c2ccccc2)cc1 (centres undefined)	none (no result: PPC-1+TRAIL kill)
O=C(Nc1ccc(OC(F)(F)F)cc1)C1CCCN(C(=O)c2ccc(Cl)cc2)C1 (centres undefined)	none (no result: PPC-1+TRAIL kill, HSP90 refold inh, Platelet DG rel)
O=C(NC1=NCCS1)c1cc(-c2ccc(-c3ccccc3)cc2)nc2ccccc12	TRAIL sens C8 65.1
COc1cccc(N2C(C(C)=O)=NN(c3ccccc3)C2c2ccc(N3CCOCC3)cc2)c1 (centres undefined)	TWEAK-Fn14 inh 55
S=C(Nc1cc(Cl)cc(Cl)c1)N1CCN(c2ccccn2)CC1	none (no result: PPC-1+TRAIL kill, Platelet DG rel)
CCOC(=O)c1cnc2cc(-c3ccc(Cl)cc3)nn2c1N	none
COc1ccc(CNC(=O)N2CCN(C(=O)c3ccccc3)CC2)cc1	none (no result: PPC-1+TRAIL kill, HSP90 refold inh, Platelet DG rel)
CC(O)CNCCCOc1ccccc1OCc1ccccc1 (centres undefined)	HSP90 refold inh 16.7
COc1ccc(N(CC(=O)Nc2ccc3c(c2)OCCO3)S(C)(=O)=O)c(OC)c1	TWEAK-Fn14 inh 62
CSCCC(NC(=O)c1ccccc1)C(=O)N/N=C(\C)Cc1ccccc1 (centres undefined)	none (no result: PPC-1+TRAIL kill, Platelet DG rel)
COCCCn1c(=O)c2sccc2n2c(CCCC(=O)NCc3ccccc3)nnc12	none (no result: PPC-1+TRAIL kill)
COc1ccc(CCNc2ncnc3sccc23)cc1OC	TWEAK-Fn14 inh 50.1
CCOC(=O)C1=CC[C@@H](c2ccccc2Cl)N(S(=O)(=O)c2ccc(C)cc2)[C@H]1C(=O)OCC	none (no result: PPC-1+TRAIL kill, HSP90 refold inh, Platelet DG rel)
COc1ccc(NC(=O)c2cccc([N+](=O)[O-])c2)cc1	none
CC(C)(C)c1ccc(OCCC(=O)OCC(=O)Nc2cccnc2Cl)cc1	none (no result: PPC-1+TRAIL kill, HSP90 refold inh)
O=C(c1ccccc1)N1CCN(C(=O)c2ccccc2)c2ccccc21	none (no result: PPC-1+TRAIL kill, HSP90 refold inh, Platelet DG rel)
COc1ccc(/C=C2/SC(=S)N(CCC(=O)O)C2=O)cc1	TWEAK-Fn14 inh 85
